Out of some 5,500 compounds screened, about 2,000 (36%) were called active. Roughly 18% stayed inconclusive and do not appear here. Rule as the data show it: active = normalized growth mostly below about 0.91 (no sharp cut-off); inconclusive = no clear call, values can overlap the other calls; inactive = mostly above about 0.92. The list shows a part of the results.
Test: chemical genetic growth profiling, strain panel (AID 1159580);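 also: tested at 20 µM; growth read once vehicle control cultures reached saturation at 30 °C; 1 = growth at the plate median or of vehicle wells; lower values mean less growth of the strain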
Conditions: S. cerevisiae deletion strains, growth OD
[1] = locus YCL061C, strain MRC1, active compounds read low
[2] = locus YHR030C, strain SLT2, active compounds read low

Measured: normalized growth

O=C(CSc1nnnn1-c1ccccc1)NC1Cc2ccccc2C1
inactive: locus YAL013W, strain DEP1, active compounds read low 1.02 | locus YBR229C, strain ROT2, active compounds read low 0.998 | [1] 1.02 | locus YDL101C, strain DUN1, active compounds read low 1 | locus YDL134C, strain PPH21, active compounds read low 1 | locus YDR150W, strain NUM1, active compounds read low 0.988 | locus YEL061C, strain CIN8, active compounds read low 0.988 | locus YGR078C, strain PAC10, active compounds read low 1.02 | [2] 1.02 | locus YHR087W, strain rtc3, active compounds read low 0.99 | locus YJR043C, strain POL32, active compounds read low 1.04 | locus YJR075W, strain HOC1, active compounds read low 1.01 | locus YLR039C, strain RIC1, active compounds read low 1.07 | locus YLR058C, strain SHM2 (second series), active compounds read low 0.996 | locus YLR085C, strain ARP6, active compounds read low 0.991 | locus YLR262C, strain YPT6, active compounds read low 1.07 | locus YML094W, strain GIM5, active compounds read low 0.999 | locus YMR219W, strain ESC1, active compounds read low 0.996 | locus YMR263W, strain SAP30, active compounds read low 1 | locus YMR307W, strain GAS1, active compounds read low 1.06 | locus YNL128W, strain TEP1, active compounds read low 1 | locus YNL153C, strain GIM3, active compounds read low 1.03 | locus YNL298W, strain CLA4 (second series), active compounds read low 1.01 | locus YNL322C, strain KRE1, active compounds read low 0.999 | locus YNR030W, strain Alg12, active compounds read low 0.995 | locus YOL006C, strain TOP1, active compounds read low 0.944 | locus YPL055C, strain LGE1, active compounds read low 0.879 | locus YPL241C, strain CIN2, active compounds read low 0.985 | locus YPR135W, strain CTF4, active compounds read low 1.01

Cc1[nH]c(C)c(Cl)c(=O)c1Cl
inactive: locus YAL021C, strain ccr4, active compounds read low 1.01 | locus YAL026C, strain drs2, active compounds read low 1.01 | locus YAL030W, strain snc1, active compounds read low 0.998 | locus YBL061C, strain skt5, active compounds read low 1 | locus YBR009C, strain hhf1, active compounds read low 1.03 | locus YBR023C, strain chs3, active compounds read low 1 | locus YBR171W, strain sec66, active compounds read low 1 | locus YBR231C, strain swc5, active compounds read low 0.996 | locus YBR279W, strain paf1, active compounds read low 0.999 | locus YCL011C, strain gbp2, active compounds read low 1.01 | locus YCL016C, strain dcc1, active compounds read low 0.997 | [1] 0.998 | locus YCL069W, strain vba3, active compounds read low 0.997 | locus YCR088W, strain abp1, active compounds read low 1 | locus YDL005C, strain med2, active compounds read low 1.01 | locus YDL040C, strain nat1, active compounds read low 1 | locus YDR001C, strain nth1, active compounds read low 0.994 | locus YDR069C, strain doa4, active compounds read low 1.02 | locus YDR137W, strain rgp1, active compounds read low 1.01 | locus YDR159W, strain sac3, active compounds read low 0.981 | locus YDR195W, strain ref2 0.962 | locus YDR297W, strain sur2, active compounds read low 1.01 | locus YDR334W, strain swr1, active compounds read low 1 | locus YDR335W, strain msn5, active compounds read low 1 | locus YDR392W, strain spt3, active compounds read low 1.03 | locus YEL003W, strain gim4, active compounds read low 1.01 | locus YEL037C, strain rad23, active compounds read low 0.999 | locus YEL061C, strain CIN8 (second series), active compounds read low 1.01 | locus YER015W, strain faa2, active compounds read low 0.999 | locus YER016W, strain bim1, active compounds read low 0.995 | locus YER111C, strain swi4, active compounds read low 0.999 | locus YER155C, strain BEM2 (second series), active compounds read low 1.01 | locus YFR010W, strain ubp6, active compounds read low 1.01 | locus YGL167C, strain pmr1, active compounds read low 0.999 | locus YGL173C, strain kem1, active compounds read low 1 | locus YGL227W, strain vid30, active compounds read low 0.996 | locus YGL240W, strain doc1, active compounds read low 0.998 | locus YGL253W, strain hxk2, active compounds read low 1.01 | locus YHR013C, strain ard1, active compounds read low 0.979 | locus YHR027C, strain rpn1, active compounds read low 0.992 | [2] 1.04 | locus YHR079C, strain IRE1, active compounds read low 1.03 | locus YHR142W, strain chs7, active compounds read low 1.01 | locus YJL092W, strain hpr5, active compounds read low 0.996 | locus YJL095W, strain BCK1 (second series), active compounds read low 0.998 | locus YJL095W, strain BCK1, active compounds read low 0.983 | locus YJL115W, strain asf1, active compounds read low 1.01 | locus YJL129C, strain trk1, active compounds read low 0.992 | locus YJL154C, strain vps35, active compounds read low 0.999 | locus YJL164C, strain tpk1, active compounds read low 1.01 | locus YJL166W, strain qcr8, active compounds read low 1.01 | locus YJR066W, strain TOR1, active compounds read low 0.986 | locus YKL160W, strain elf1, active compounds read low 1 | locus YKR026C, strain gcn3, active compounds read low 1 | locus YKR091W, strain srl3, active compounds read low 1 | locus YLL001W, strain dnm1, active compounds read low 1 | locus YLL026W, active compounds read low 1 | locus YLL041C, strain sdh2, active compounds read low 1 | locus YLR027C, strain aat2, active compounds read low 1.01 | locus YLR113W, strain HOG1, active compounds read low 0.98 | locus YLR221C, strain rsa3, active compounds read low 0.997 | locus YLR258W, strain gsy2, active compounds read low 0.995 | locus YLR262C, strain YPT6 (second series), active compounds read low 1.03 | locus YLR320W, strain mms22, active compounds read low 1 | locus YLR342W, strain FKS1, active compounds read low 1 | locus YLR357W, strain rsc2, active compounds read low 1 | locus YLR370C, strain arc18, active compounds read low 0.998 | locus YLR384C, strain iki3, active compounds read low 0.995 | locus YML120C, strain ndi1, active compounds read low 1.01 | locus YMR058W, strain fet3, active compounds read low 1.01 | locus YMR125W, strain sto1, active compounds read low 0.994 | locus YMR129W, active compounds read low 0.993 | locus YMR205C, strain PFK2, active compounds read low 0.988 | locus YMR231W, strain pep5, active compounds read low 0.991 | locus YNL071W, strain lat1, active compounds read low 1 | locus YNL183C, strain NPR1, active compounds read low 0.972 | locus YNL209W, strain ssb2, active compounds read low 1.01 | locus YNL248C, strain rpa49, active compounds read low 1.01 | locus YNL322C, strain KRE1 (second series), active compounds read low 0.999 | locus YNR049C, strain mso1, active compounds read low 1 | locus YOR001W, strain rrp6, active compounds read low 1.01 | locus YOR070C, strain gyp1, active compounds read low 1.01 | locus YOR080W, strain dia2, active compounds read low 0.991 | locus YOR083W, strain WHI5, active compounds read low 1.01 | locus YOR106W, strain vam3, active compounds read low 1.02 | locus YOR231W, strain MKK1, active compounds read low 0.999 | locus YOR265W, strain rbl2, active compounds read low 1.01 | locus YOR270C, strain vph1, active compounds read low 1 | locus YOR290C, strain snf2, active compounds read low 0.999 | locus YPL051W, strain arl3, active compounds read low 1.01 | locus YPL078C, strain atp4, active compounds read low 1 | locus YPL106C, strain sse1, active compounds read low 1 | locus YPL240C, strain hsp82, active compounds read low 0.991 | locus YPL256C, strain CLN2, active compounds read low 1.02

Reference: PubChem BioAssay AID1159580 (chemical genetic matrix, 2015)
